Only some compounds are listed: those with a hit (about 14% of all), similar ones and a draw of the others.
Pf growth 48h: inhibits P. falciparum growth in the first generation, 48 h; Potency, µM (top dose mostly 28.7 µM), without a hit: at the top dose activity change, negative = inhibition, usual class: inhibitors; actives 5.9% (n = 310,000); AID 504832; P. falciparum luciferase growth in erythrocytes, 48 h; also: potency is read from the fitted curve at half-maximal effect
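Cell-based growth assay: transgenic P. falciparum expressing firefly luciferase, cultured in red cells within RPMI 1640 containing 0.5% w/v Albumax, 24 mM bicarbonate and gentamycin. A drop in luciferase activity indicates inhibition.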
FBPA Giardia inh: inhibitors of Giardia lamblia fructose-1,6-bisphosphate aldolase; A8B2U2; purified Giardia FBPA; Potency, µM (highest dose often 59.6 µM), inactives show at the highest dose activity, negative = inhibition, most hits filed as inhibitors; actives 0.71% (n = 290,000); AID 2451; also: potency is read from the fitted curve at half-maximal effect; nearly all actives have a fitted effect of over 55% in size
Target sequence (A8B2U2 whole entry, looked up): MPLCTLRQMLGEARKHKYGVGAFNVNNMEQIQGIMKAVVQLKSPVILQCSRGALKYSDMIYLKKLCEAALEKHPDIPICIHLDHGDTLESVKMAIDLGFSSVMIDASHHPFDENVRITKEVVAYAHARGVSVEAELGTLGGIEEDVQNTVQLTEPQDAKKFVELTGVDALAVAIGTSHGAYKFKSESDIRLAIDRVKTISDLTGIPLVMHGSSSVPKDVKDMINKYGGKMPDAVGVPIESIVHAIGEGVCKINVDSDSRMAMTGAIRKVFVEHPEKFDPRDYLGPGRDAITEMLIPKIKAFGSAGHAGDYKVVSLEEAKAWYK
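Giardia FBPA (40 nM reagent) was preincubated 10 min at RT with compound (up to 57.5 uM final), then substrate plus GAPDH/TPI/NAD/arsenate coupling system with diaphorase/resazurin was added; resorufin fluorescence (525/598 nm) was read after 20 min.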
Sm TGR block: blocks Schistosoma mansoni thioredoxin glutathione reductase; purified TGR, DTNB reduction, TNB absorbance 405 nm; Potency, µM (highest dose often 114 µM), for inactives: top-dose activity change, negative = inhibition, usual class: inhibitors; actives 3% (n = 360,000); also: potency is read from the fitted curve at half-maximal effect; nearly all actives have a fitted effect of over 60% in size
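First, TGR (20 nM dispensed) and NADPH were mixed with compound. Second, a 15 min room-temperature incubation followed. Third, further NADPH and then DTNB were added to start the reaction. Finally, TNB absorbance was monitored kinetically.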
Pf growth 96h: P. falciparum growth inhibition at 96 hours | Potency, µM (titrated, usually from 28.7 µM), for inactives: at the top dose activity change, negative = inhibition, actives largely listed as inhibitors | actives 6.9% (n = 320,000) | P. falciparum luciferase reporter growth, 96 h | AID 504834; also: potency is read from the fitted curve at half-maximal effect
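Two parasite generations (96 h, 37 C, 5% CO2) of compound exposure in infected erythrocytes (0.05% parasitemia, 2% hematocrit). Luciferase-reporter P. falciparum; decreased luminescence indicates inhibited growth, aimed at apicoplast-acting delayed death.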
HCMV inh: human cytomegalovirus inhibition; HFF cells, HCMV-luciferase reporter, 72 h; active compounds read low; activity change, negative = inhibition, % at 57.5 µM; actives 4.5% (n = 410,000); in the data active = activity change below about -60%; inconclusive = no clear call, values can overlap the other calls; inactive = above about -39%
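Human foreskin fibroblasts infected with luciferase-reporter HCMV at MOI 1 PFU/cell, compounds at two doses. Luciferase measured 72 h post infection; normalized to buffer-only basal and Salinomycin (10uM) controls.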
* marks the source's active call; other numbers are inactive results; ? = inconclusive; / = no result given; [ ] = dose if it differs, or a comment. Unless noted, calls follow the shape of the dose curve; as a rule, active = well fitted curve in the direction sought with a large enough effect; inconclusive = small, poorly fitted or top-dose-only effect, or another doubt; inactive = no such curve, though single readings can be large; an effect the other way counts as inactive or inconclusive. % is scaled to controls: 0 for no effect and ±100 for the full control effect.

SMILES	Pf growth 48h	FBPA Giardia inh	Sm TGR block	Pf growth 96h	HCMV inh
Cc1ccc2c(c1)[C@H]1[C@H](CO2)[C@H](c2ccccc2)[C@]2(C)C(=O)Nc3ccccc3C(=O)N12	/	/	/	/	-76*
COC(=O)c1cc(=O)nc(NNC(C)=O)s1	/	/	/	/	-14
CCn1cc(CCCC(=O)NCc2cccnc2)c2ccccc21	5%	-5%	-15%	36%	-3
CCOC(=O)c1cc2c(C)n(-c3ccc(C)cc3)c(C)c2ccc1=O	?	-16%	?	0%	-96*
CCCS(=O)(=O)NC(=O)C1(C)CCN(C(=O)COc2ccccc2)C1 (centres undefined)	/	/	/	/	-32
CCOc1ccc(CCNc2nc3c(c(=O)n(C)c(=O)n3C)n2CC)cc1OCC	12%	1%	-4%	-9%	-97*
Cc1cc(S(=O)(=O)N(Cc2cccs2)Cc2ccccc2F)ccc1-n1cnnn1	?	0%	1%	?	-64*
COc1ccc(CCN(C)CC(O)COc2c(C)ccc(C)c2C)cc1OC (centres undefined)	15µM*	9%	-30%	?	-4
COc1cccc(-c2nn3c(-c4cc(C)[nH]n4)nnc3s2)c1	/	8%	-11%	10µM*	-17
CCCCCCCCN1C(=O)[C@@H](CC(=O)NCCCOC)C[C@@]2(C(=O)OC)C1=C[C@H](C(C)(C)C)O[C@@H]2C	/	/	/	/	-11
COc1ccc(NS(=O)(=O)c2cccc(C(=O)NCC(c3ccc(OC)cc3)N3CCCCC3)c2)cc1 (centres undefined)	/	/	/	/	-27
Cc1nc(CCNC(=O)C2CCC(=O)N(CCc3cccc(F)c3)C2)sc1C (centres undefined)	9%	/	-4%	15µM*	-6
COc1ccc(NS(=O)(=O)c2cc(NC(=O)c3ccc(=O)[nH]c3)ccc2C)cc1	14%	/	-12%	-16%	66
NC(=O)[C@H](Cc1cc2ccccc2s1)NC(=O)[C@@H]1CC2(CC(c3cccc(NC(=O)[C@@H]4CCC(=O)N4)c3)=NO2)CN1C(=O)c1ccccc1 (some centres undefined)	13µM*	-8%	15%	10µM*	-17
CCn1c(SCC(=O)NC2CCCCC2)nc2ccccc2c1=O	52%	/	0%	12µM*	8
CCNC(=S)NC1CC2CCCC(C1)N2CCc1ccccc1 (centres undefined)	?	-27%	5%	8.3µM*	35
CCn1cc(CCCC(=O)NCc2ccc(OC)cc2)c2ccccc21	2.3µM*	1%	-4%	5%	11
COC(=O)[C@@]1(Cc2ccc(F)cc2)[C@H]2c3cc(C(=O)N4CCCC4)n(CCc4ccc(OC)c(Br)c4)c3C[C@H]2CN1C(=O)c1ccccc1	/	-8%	/	/	-7
Cc1ccc(CC(=O)NC2CCN(Cc3ccccc3)CC2)cc1	-11%	0%	0%	0%	-4
Cc1ccc(S(=O)(=O)NNC(=O)c2cccnc2)cc1	18%	-7%	-5%	?	-25
CCNc1ccc(Br)cc(C(=O)/C=C/c2ccccc2Cl)c1=O	/	/	/	/	-103*
O=C(O)c1ccc(S(=O)(=O)c2ccc3c(c2)C(=O)N(c2ccccc2[N+](=O)[O-])C3=O)cc1	6%	/	-1%	13µM*	21
S=C(NC1CCCC1)N1CCN(c2ccccn2)CC1	4%	5%	8%	2.1µM*	-62*
CCCc1nc(SCC(=O)Nc2cc(C)on2)c2ccccc2n1	-23%	-2%	-1%	2.1µM*	-27
CCc1nc2ccc(C(=O)NCCCN(C)C)cn2c1N(C)Cc1ccc(OC)cc1	/	/	/	/	-9
SMILES	Pf growth 48h	FBPA Giardia inh	Sm TGR block	Pf growth 96h	HCMV inh
COc1ccccc1NC(=O)CSc1nnc(COc2ccccc2C)o1	15%	/	-7%	-7%	-14
COc1ccccc1C(=O)NC(=O)COC(=O)CNC(=O)c1ccc(Cl)c([N+](=O)[O-])c1	6%	/	-7%	12%	9
O=C(O)CCc1ccc(-c2ccc(F)cc2)n1Cc1ccco1	11%	20%	50µM*	21%	36
CCCOc1c(Br)cc(C(=O)OCc2cc(=O)n3ccsc3n2)cc1OC	/	/	/	/	0
CS(=O)(=O)Nc1cccc(-c2cncnc2NCc2ccccc2)c1	/	6%	/	/	/
Cc1nn(-c2ccc(Cl)cn2)c2c1C(=O)CC(C)(C)C2Br (centres undefined)	/	/	/	/	-24
COc1ccc(Nc2c3c(nc4ccc(NC(=O)/C=C/c5cccc(OC)c5OC)cc24)CCCC3)cc1OC	/	/	1%	/	-97*
COc1ccc(C[C@H]2CN3C(=NC[C@H]3Cc3ccccc3)N2CCNC(=O)c2ccc(C)c(Br)c2)cc1	5.2µM*	-1%	-22%	1.7µM*	/
Cc1nc(NC(=O)c2ccccc2)sc1-c1csc(Nc2ccc(C(=O)O)cc2)n1	57%	-19%	-20%	2.9µM*	0
COC(=O)[C@H](c1ccccc1Cl)N1CCc2sccc2C1	12µM*	-1%	4%	8.3µM*	-26
CCN(CC(=O)NC(C)(C)C)C(=O)c1ccccc1SCC(=O)NC1CCCCCCC1	10µM*	/	-4%	?	-8
COc1ccc(O[C@H]2C=C[C@@H](c3ccccc3)O[C@H]2CO/N=C(/C)CCC(=O)OC[C@@H]2O[C@H](C#Cc3ccccc3)C=C[C@@H]2Oc2ccc(C)cc2)cc1	/	0%[12.9 µM]	/	/	/
Cc1cc(C)n2c(SCC(=O)Nc3cccc(S(N)(=O)=O)c3)nnc2n1	/	/	/	/	8
Cc1ccc(NC(=O)Cn2cnc3sc(C)c(S(=O)(=O)N4CCN(c5ncccn5)CC4)c3c2=O)cc1F	/	/	-1%	/	3
COCCn1cnc2c1c(=O)n(CC(=O)OCC#N)c(=O)n2Cc1ccccc1	?	3%	1%	?	-6
COC(=O)C1(C(=O)OC)C/C=C\Cc2ccccc2[C@@H]1C[N+](=O)[O-]	/	-1%	/	/	/
COc1ccc(-n2ncc3c2CC(C)(C)CC3NC(=O)c2ccnn2C)cc1 (centres undefined)	0%	5%	-15%	36%	-7
CCc1ccc(NC(=O)CN(c2ccc3c(c2)OCO3)S(=O)(=O)c2c(C)noc2C)cc1	/	-1%	0%	20%	-71*
CC(C)CCN(C(=O)Nc1ccccc1)C(C)c1cccs1 (centres undefined)	?	-9%	0%	/	?
[O-][N+](=Cc1c(Cl)cccc1Cl)CC1(O)CCCCC1	/	/	/	/	-15
COc1ccc(CN(C(=O)c2ccc3c(c2)OCCO3)C(C(=O)NC2CCCCC2)c2ccc3ncccc3c2)cc1 (centres undefined)	?	-8%	14%	9.3µM*	-29
Cc1cc(NC(=O)CSc2nc3c([nH]c4ccccc43)c(=O)n2-c2cccc(C(F)(F)F)c2)no1	12µM*	5%	2%	9.3µM*	/
CCCCN1C(=O)N(c2ccc(Br)cc2)C(=O)C1c1nnnn1-c1c(C)cccc1Cl (centres undefined)	/	/	/	/	-13
O=C(c1cc(COc2ccc(F)cc2Cl)on1)N1CCC(OCc2cccnc2)CC1	?	-3%	4%	108%	-68*
